# In the library only some 3.9% were active in any assay of this set; here they are far more common.
# Autofluor counter: compound fluorescence in toxin protease inhibitor counterscreen | compound autofluorescence counterscreen, microsphere flow cytometry; stronger effect = higher value | fluorescence intensity (no concentration beside the values) | 360,000 tested, 3.1% active | AID 624483; in the data active = fluorescence intensity above about 16000; inconclusive = no clear call, values can overlap the other calls
# CCHF vOTU inh: blocks the CCHF virus ovarian tumor domain protease; CCHFV vOTU protease, Pep-AMC fluorescence; inhibition, % at 11.5 µM; 370,000 tested, 0.55% active; AID 651958; in the data active = inhibition above about 30%
# SARS 3CLpro inh-1: SARS-CoV 3CLpro protease inhibition; recombinant SARS-CoV 3CLpro, quenched FRET peptide cleavage; inhibition, % at 6 µM; P0C6X7; 290,000 tested, 0.14% active; in the data active = inhibition above about 12%
# Anthrax LF prot: blocks Bacillus anthracis lethal factor protease; P15917; multiplex microsphere protease cleavage assay, LF; inhibition, % at 10 µM; 360,000 tested, 0.12% active; AID 588501
# Target sequence (P15917 whole entry, looked up): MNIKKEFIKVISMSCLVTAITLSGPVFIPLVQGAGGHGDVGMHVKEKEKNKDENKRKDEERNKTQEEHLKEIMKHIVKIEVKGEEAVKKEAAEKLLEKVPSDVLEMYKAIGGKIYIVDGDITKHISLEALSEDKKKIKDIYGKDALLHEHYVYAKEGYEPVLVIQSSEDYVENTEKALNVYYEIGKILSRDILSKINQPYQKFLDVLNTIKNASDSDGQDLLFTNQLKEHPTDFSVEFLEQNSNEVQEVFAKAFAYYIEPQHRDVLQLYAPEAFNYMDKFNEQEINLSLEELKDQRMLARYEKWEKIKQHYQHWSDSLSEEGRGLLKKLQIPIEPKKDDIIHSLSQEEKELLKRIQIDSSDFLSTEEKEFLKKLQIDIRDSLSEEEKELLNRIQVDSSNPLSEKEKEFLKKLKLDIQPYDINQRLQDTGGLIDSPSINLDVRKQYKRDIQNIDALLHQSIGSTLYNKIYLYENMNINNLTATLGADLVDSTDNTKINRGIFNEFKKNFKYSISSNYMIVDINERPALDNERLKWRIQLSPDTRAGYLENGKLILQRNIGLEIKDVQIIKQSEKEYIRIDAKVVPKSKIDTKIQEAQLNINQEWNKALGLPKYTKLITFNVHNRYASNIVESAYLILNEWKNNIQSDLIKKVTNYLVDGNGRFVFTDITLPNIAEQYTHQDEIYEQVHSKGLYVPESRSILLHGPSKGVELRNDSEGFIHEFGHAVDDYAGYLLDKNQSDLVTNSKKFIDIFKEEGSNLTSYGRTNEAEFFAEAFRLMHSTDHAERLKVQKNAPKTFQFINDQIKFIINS
# BoNT F protease: blocks Botulinum neurotoxin F light chain protease | Multiplex microsphere protease cleavage assay, flow cytometry | inhibition, % at 10 µM | 360,000 tested, 0.22% active; in the data active = inhibition above about 35%, passing the limit was not always enough; inconclusive = no clear call, values can overlap the other calls
# BoNT-A LC inh2: BoNT A light chain protease inhibition | multiplex microsphere protease substrate cleavage, flow cytometry | inhibition, % at 10 µM | 360,000 tested, 0.17% active | AID 588499
# SARS 3CLpro inh-2: confirmation of SARS coronavirus 3C-like protease inhibitors; 380 tested, 36% active; AID 1879; shares compounds with SARS 3CLpro inh-1; QFRET protease activity assay, 3CLpro; inhibition, % at 6 µM; in the data active = inhibition above about 13%
# Hits are given with their value; 0 = inactive; ? = inconclusive; - = not tested or not shown. Rule as the data show it, unless noted: active = inhibition above about 30%; inconclusive = no clear call, values can overlap the other calls; inactive = below that.
SMILES,Autofluor counter,CCHF vOTU inh,SARS 3CLpro inh-1,Anthrax LF prot,BoNT F protease,BoNT-A LC inh2,SARS 3CLpro inh-2
Cc1nn(-c2ccccc2)c(N)c1C(c1ccccc1)c1c(C)nn(-c2ccccc2)c1N,0,0,14,0,0,0,0
NC(=O)c1ccc(NC(=O)CS(=O)(=O)c2cn(CC(=O)N3CCCCC3)c3ccccc23)cc1,0,0,0,0,0,0,-
Cc1cccc(NS(=O)(=O)c2nnc(NC(=O)c3cccc(C)c3)s2)c1,0,0,12,0,0,0,0
COc1ccc(-n2c(C(C)n3nc(C)c([N+](=O)[O-])c3C)n[nH]c2=S)cc1 (stereo not drawn),0,0,0,0,0,0,-
CCOC(=O)c1cccc(-c2cc(C(=O)OC)c3n(c2=O)CCC3)c1,-,0,-,-,-,-,-
CC(C)NC(=O)CN1CCN(c2ncccn2)CC1,0,0,12,0,0,0,0
O=C1SCCC1NS(=O)(=O)c1ccc([N+](=O)[O-])cc1 (stereo not drawn),0,0,0,0,0,0,-
O=C(Nn1cnc2ccccc2c1=O)c1ccc(Br)cc1,0,0,14,0,0,0,0
OC(c1ccccc1)(c1ccccc1)C1CCN(CCCNc2ccccc2F)CC1,-,0,-,-,-,-,-
COC(=O)c1ccc(N2C(=O)C3CC=CC(C)C3C2=O)cc1 (stereo not drawn),0,0,0,0,0,0,-
CC1=CC(C)(C)N(C(=O)CSc2nnc(C)s2)c2ccc(C)cc21,0,0,0,0,0,0,-
Cc1ccc(-c2cc(NC(=O)c3ccccc3[N+](=O)[O-])n[nH]2)cc1,0,0,16,0,0,0,14
C=CCNC(=O)N1CCN(Cc2nc3ccccc3c(=O)[nH]2)CC1,-,0,-,-,-,-,-
O=C(c1c(Cl)nc2sccn12)N1CCN(c2cccc(Cl)c2)CC1,0,0,44,0,0,0,0
CC(C)(C)OC(=O)NCc1ccc(CNC(=O)c2[nH]cnc2C(=O)N[C@@H](Cc2ccccc2)C(=O)OC(C)(C)C)cc1,0,0,15,0,0,0,0
COc1ccc(CNC(=O)Cn2nc(C)c3c(C)n(-c4ccc(C)cc4)nc3c2=O)cc1OC,0,0,0,0,0,0,-
O=C(Nc1cccc(S(=O)(=O)N2CCOCC2)c1)c1ccc(=O)[nH]c1,0,0,-,0,0,0,-
CCCc1c(C(=O)N/N=C/c2c(OC)ccc3ccccc23)nnn1-c1nonc1N,0,0,14,0,0,0,0
COc1ccc(C2C(C(C)=O)=C(O)C(=O)N2C)c(OC)c1 (stereo not drawn),0,0,0,0,?,0,-
COc1ccc(-c2nc(-n3c(C)c(C(C)=O)c(C(C)=O)c3C)sc2C)cc1OC,0,0,0,0,0,0,-
Cn1ncc(Cl)c1C(=O)Nc1ccc2c(c1)OCO2,0,0,13,0,0,0,0
COc1ccc(CC(=O)NC(C)c2nnc(SCCOc3ccc(OC)cc3)n2C)cc1 (stereo not drawn),16217,0,18,0,0,0,0
CCOC(=O)c1ccccc1NC(=O)COC(=O)CSCC(=O)Nc1cc(C)on1,0,0,-,0,0,0,-
Cc1ccc(C2=NN(C(=O)CCl)C(c3ccco3)C2)o1 (stereo not drawn),0,0,47,0,0,0,61
Nc1nc(=O)n(C2CCCCO2)cc1Br (stereo not drawn),0,0,-,0,0,0,-
SMILES,Autofluor counter,CCHF vOTU inh,SARS 3CLpro inh-1,Anthrax LF prot,BoNT F protease,BoNT-A LC inh2,SARS 3CLpro inh-2
COc1ccc(NC(=O)C(NCC(C)C)c2ccccc2)cc1Cl (stereo not drawn),0,0,0,0,0,0,-
O=C(O)c1cccc(NS(=O)(=O)c2ccc(C3CCCCC3)cc2)c1,0,-,12,0,0,0,0
CCOC(=O)CC(NC(=O)c1cc2ccccc2oc1=O)c1cccc([N+](=O)[O-])c1 (stereo not drawn),0,0,0,0,0,0,-
C=CCc1c(C)nc2c(C)cccc2c1SC(=N)N,0,0,16,0,?,0,0
O=C(CCl)N(CCc1ccccc1)CCc1ccccc1,0,0,16,0,0,0,24
COc1cccc(/C=N/NC(=O)c2nnn(-c3nonc3N)c2CN(C)c2ccccc2)c1,0,0,12,0,0,0,0

# Screening data (PubChem BioAssay)
